Test results from PubChem BioAssay.
For some assays here: Potency and affinity values are given separately. The source made the active and inactive calls. Unless noted, the rule behind the calls is not given here.

Tests used:
[1] = antimalarial activity against Dd2 strain (AID 2302;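 active = growth inhibition above 50% at the single 2 µM test dose, taken to imply half-maximal potency below 2 µM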;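 note: 0% = DMSO untreated growth and 100% = chloroquine plus artemisinin killed control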); conditions: P. falciparum Dd2 in RBCs, LDH growth readout, 72 h; at 2 µM; hits give high values
[2] = human hepatoma cell viability loss – ATP luminescence, cytotoxicity control for P. falciparum antimalarial project, primary screen (AID 2303;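 active = inhibition above 50%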;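 note: 0% = DMSO wells and 100% = digitonin-killed cells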); conditions: HepG2 viability, 24-48 h, at 10 µM, hits give high values
[3] = biological target: L-lactate dehydrogenase (Plasmodium falciparum (isolate CDC / Honduras)) (UniProt Q27743); assay: PfLDH activity inhibition – cell lysate, 3D7 strain, counter-screen for P. falciparum growth inhibition project (AID 2304);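 note: 0% = vehicle and 100% = reference inhibitor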; conditions: P. falciparum 3D7 crude extract, LDH APAD/NBT absorbance; at 2 µM; hits give high values
Chain of L-lactate dehydrogenase (Plasmodium falciparum (isolate CDC / Honduras)) (Q27743 whole entry, looked up): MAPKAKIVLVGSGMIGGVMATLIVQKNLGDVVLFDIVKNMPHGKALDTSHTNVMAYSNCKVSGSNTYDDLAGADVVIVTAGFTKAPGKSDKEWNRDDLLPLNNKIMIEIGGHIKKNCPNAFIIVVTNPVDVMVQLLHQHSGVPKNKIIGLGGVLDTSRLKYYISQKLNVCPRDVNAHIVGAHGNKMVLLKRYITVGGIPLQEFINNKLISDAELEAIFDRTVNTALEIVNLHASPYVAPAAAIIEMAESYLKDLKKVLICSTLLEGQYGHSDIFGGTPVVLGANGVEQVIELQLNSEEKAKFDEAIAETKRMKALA

[4] = inhibition of 3D7 malaria parasite growth – strain 3D7 (AID 2306);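 note: 0% = DMSO wells and 100% = chloroquine plus artemisinin control wells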; conditions: P. falciparum 3D7 erythrocytic growth, LDH absorbance, 72 h; at 2 µM; hits give high values
[5] = biological target: Calcium-dependent protein kinase 1 (Plasmodium falciparum (isolate 3D7)) (UniProt P62344); assay: PfCDPK1 kinase inhibitors, biochemical, TCAMS library (AID 1159585; cut-off not given, nearly all actives have IC50 up to about 0.98 µM;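 note: inhibitors leave more ATP so luminescence rises with inhibition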); conditions: recombinant PfCDPK1, Kinase-Glo ATP depletion luminescence
Chain of Calcium-dependent protein kinase 1 (Plasmodium falciparum (isolate 3D7)) (P62344 whole entry, looked up): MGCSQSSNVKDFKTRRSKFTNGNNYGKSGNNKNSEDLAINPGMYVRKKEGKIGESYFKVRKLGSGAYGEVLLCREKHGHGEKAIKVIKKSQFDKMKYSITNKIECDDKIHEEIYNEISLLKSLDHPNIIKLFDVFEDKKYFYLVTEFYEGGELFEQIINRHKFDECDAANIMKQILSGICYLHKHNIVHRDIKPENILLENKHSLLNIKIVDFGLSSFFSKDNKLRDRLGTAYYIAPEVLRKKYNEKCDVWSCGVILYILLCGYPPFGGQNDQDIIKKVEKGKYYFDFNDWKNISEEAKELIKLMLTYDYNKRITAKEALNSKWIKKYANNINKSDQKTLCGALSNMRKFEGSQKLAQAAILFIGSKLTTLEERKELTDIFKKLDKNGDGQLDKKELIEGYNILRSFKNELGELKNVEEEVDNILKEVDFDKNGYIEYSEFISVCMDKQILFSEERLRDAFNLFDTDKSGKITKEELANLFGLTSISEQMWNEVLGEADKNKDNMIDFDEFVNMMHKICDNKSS

[6] = biological target: Plasmodium falciparum protein kinase 6 (PK6, PF3D7_1337100) (UniProt Q8IDW1); assay: PfPK6 kinase inhibitors, biochemical, TCAMS library (AID 1159586); conditions: recombinant PfPK6, Kinase-Glo ATP depletion luminescence
Chain of Plasmodium falciparum protein kinase 6 (PK6, PF3D7_1337100) (Q8IDW1 1-305): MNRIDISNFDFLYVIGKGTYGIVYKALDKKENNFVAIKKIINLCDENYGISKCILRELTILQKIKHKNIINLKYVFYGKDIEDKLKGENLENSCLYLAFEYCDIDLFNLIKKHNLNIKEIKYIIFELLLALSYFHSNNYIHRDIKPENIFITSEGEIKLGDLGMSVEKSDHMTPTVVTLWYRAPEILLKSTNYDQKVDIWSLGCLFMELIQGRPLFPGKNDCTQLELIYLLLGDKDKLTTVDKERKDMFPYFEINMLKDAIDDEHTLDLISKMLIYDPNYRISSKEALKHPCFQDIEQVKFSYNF

[7] = biological target: Protein kinase 7 (PK7), Plasmodium falciparum 3D7 (PF3D7_0213400) (UniProt Q7YTF7); assay: inhibition of Plasmodium PK7 catalytic activity – biochemical, TCAMS antimalarial set, Kinase-Glo luminescence (AID 1159587); conditions: recombinant PfPK7, Kinase-Glo ATP depletion luminescence
Chain of Protein kinase 7 (PK7), Plasmodium falciparum 3D7 (PF3D7_0213400) (Q7YTF7 1-343): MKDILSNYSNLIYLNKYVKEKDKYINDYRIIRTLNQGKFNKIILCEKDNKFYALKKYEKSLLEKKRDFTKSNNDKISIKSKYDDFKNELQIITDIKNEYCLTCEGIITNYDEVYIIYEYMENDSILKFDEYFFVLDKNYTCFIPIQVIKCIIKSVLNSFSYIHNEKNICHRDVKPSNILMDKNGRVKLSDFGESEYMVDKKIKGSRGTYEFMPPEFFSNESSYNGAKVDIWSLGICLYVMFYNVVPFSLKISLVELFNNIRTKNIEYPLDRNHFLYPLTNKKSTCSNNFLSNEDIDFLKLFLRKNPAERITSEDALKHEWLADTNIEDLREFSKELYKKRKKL

[8] = biological target: Calcium-dependent protein kinase 4 (Plasmodium falciparum (isolate 3D7)) (UniProt Q8IBS5); assay: PfCDPK4 kinase inhibitors, biochemical, TCAMS library (AID 1159588; cut-off not given, nearly all actives have IC50 up to about 0.91 µM); conditions: recombinant PfCDPK4, Kinase-Glo ATP depletion luminescence
Chain of Calcium-dependent protein kinase 4 (Plasmodium falciparum (isolate 3D7)) (Q8IBS5 whole entry, looked up): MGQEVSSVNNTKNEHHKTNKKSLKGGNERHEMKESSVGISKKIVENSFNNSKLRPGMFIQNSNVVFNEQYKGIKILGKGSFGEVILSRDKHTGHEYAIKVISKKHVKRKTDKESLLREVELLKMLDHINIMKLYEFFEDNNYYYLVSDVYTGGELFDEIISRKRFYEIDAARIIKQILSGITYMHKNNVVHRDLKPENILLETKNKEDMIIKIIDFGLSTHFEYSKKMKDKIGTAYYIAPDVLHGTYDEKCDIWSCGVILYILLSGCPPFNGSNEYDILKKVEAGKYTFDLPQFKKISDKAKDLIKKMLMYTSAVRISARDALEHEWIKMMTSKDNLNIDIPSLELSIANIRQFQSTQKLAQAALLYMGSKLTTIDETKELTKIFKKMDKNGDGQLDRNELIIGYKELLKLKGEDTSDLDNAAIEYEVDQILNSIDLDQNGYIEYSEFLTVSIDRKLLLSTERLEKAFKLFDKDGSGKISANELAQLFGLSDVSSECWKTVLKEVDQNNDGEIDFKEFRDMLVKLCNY

COc1ccc(-c2cccc(NC(=O)c3ccc(Cl)cc3)c2)cc1CN(C)CCN(C)C
inactive: inhibition [2] 37% | inhibition [3] 4% | outcome [5] | outcome [6] | outcome [7] | outcome [8]
active: growth inhibition [1] 61% | growth inhibition [4] 99%

COc1ccc(-c2nonc2NC(=O)c2ccc(OC(C)C)cc2)cc1OC
active: growth inhibition [1] 99% | growth inhibition [4] 100%
inactive: inhibition [2] 11% | inhibition [3] -3% | outcome [5] | outcome [6] | outcome [7] | outcome [8]

CC(C)COc1ccc(Cl)cc1Cc1nc(-c2nc3ccc(CN4CCCCC4)cc3[nH]2)co1
active: growth inhibition [1] 70% | growth inhibition [4] 101%
inactive: inhibition [2] 49% | inhibition [3] -4% | outcome [5] | outcome [6] | outcome [7] | outcome [8]

CC1(C)N=C(N)N=C(N)N1OCCCOc1ccccc1N
active: growth inhibition [1] 95% | inhibition [2] 70% | growth inhibition [4] 93%
inactive: inhibition [3] 8% | outcome [5] | outcome [6] | outcome [7] | outcome [8]

Clc1cc(Nc2ncnc3sc(C#C[C@H]4CCCN4)cc23)ccc1OCc1cccnc1Cl
active: growth inhibition [1] 93% | growth inhibition [4] 101%
inactive: inhibition [2] 9% | inhibition [3] -3% | outcome [5] | outcome [6] | outcome [7] | outcome [8]

COc1ccc(Nc2cc(C)nc(Nc3ccc(NC(C)=O)cc3)n2)cc1
active: growth inhibition [4] 98%
inactive: growth inhibition [1] 31% | inhibition [2] 16% | inhibition [3] -1% | outcome [5] | outcome [6] | outcome [7] | outcome [8]

CN1CCCc2ccc(NC(=O)C=Cc3ccc(-c4ccc(F)cc4F)o3)cc2C1
active: growth inhibition [4] 98%
inactive: growth inhibition [1] 20% | inhibition [2] 8% | inhibition [3] -5% | outcome [5] | outcome [6] | outcome [7] | outcome [8]

COc1ccc(NC(=O)Nc2ccc(C)c(-c3ccc(C(=O)Nc4ccncc4)cc3)c2)cc1
active: growth inhibition [1] 50% | growth inhibition [4] 99%
inactive: inhibition [2] 39% | inhibition [3] 4% | outcome [5] | outcome [6] | outcome [7] | outcome [8]

CC(C)(CNCc1ccc(C(F)(F)F)cc1)c1nc(-c2ccc(Cl)c(O)c2)c(-c2ccncc2)[nH]1
active: growth inhibition [1] 98% | growth inhibition [4] 101%
inactive: inhibition [2] 42% | inhibition [3] -1% | outcome [5] | outcome [6] | outcome [7] | outcome [8]

O=c1cc(NCCCNCc2ccc(Cl)c(Cl)c2)[nH]c2ccc(Oc3ccccc3)cc12
active: growth inhibition [4] 92%
inactive: growth inhibition [1] 29% | inhibition [2] 1% | inhibition [3] 2% | outcome [5] | outcome [6] | outcome [7] | outcome [8]

COc1ccc(C(=O)NC(c2ccc(Cl)cc2Cl)c2cc(Cl)c3cccnc3c2O)cc1 (stereo not given)
active: growth inhibition [4] 84%
inactive: growth inhibition [1] 48% | inhibition [2] 46% | inhibition [3] 2% | outcome [5] | outcome [6] | outcome [7] | outcome [8]

O=C(Nc1cccc(-c2cccc(-c3nc4ccc(F)cc4[nH]3)c2)c1)Nc1ccc(F)c(F)c1F
inactive: inhibition [3] 4% | outcome [5] | outcome [6] | outcome [7] | outcome [8]
active: growth inhibition [1] 100% | inhibition [2] 83% | growth inhibition [4] 100%

COc1ccc(CCNCCCCCCNCCc2cccc([N+](=O)[O-])c2)cc1OC
inactive: growth inhibition [1] -3% | inhibition [2] 13% | inhibition [3] -6% | outcome [5] | outcome [6] | outcome [7] | outcome [8]
active: growth inhibition [4] 93%

COC(=O)c1cccc(CNCc2cccc(-c3ccc(-c4nc5c(C)cccc5[nH]4)cc3)c2)c1
inactive: inhibition [2] 3% | inhibition [3] 2% | outcome [5] | outcome [6] | outcome [7] | outcome [8]
active: growth inhibition [1] 52% | growth inhibition [4] 102%

O=C(Nc1ccccc1)c1ccc(-c2cc3ccncc3cc2OC2CCNCC2)s1
inactive: growth inhibition [1] 8% | inhibition [2] -1% | inhibition [3] -2% | outcome [5] | outcome [6] | outcome [7] | outcome [8]
active: growth inhibition [4] 100%

CN(CCNCc1ccc(-c2cccc(-c3nc4ccccc4[nH]3)c2)cc1)S(C)(=O)=O
active: growth inhibition [4] 101%
inactive: growth inhibition [1] 29% | inhibition [2] 9% | inhibition [3] -2% | outcome [5] | outcome [6] | outcome [7] | outcome [8]

CCCN(CCCCNC(=O)c1ccc(-c2cccnc2)cc1)C1CCc2c(O)cccc2C1 (stereo not given)
inactive: growth inhibition [1] 16% | inhibition [2] -1% | inhibition [3] 0% | outcome [5] | outcome [6] | outcome [7] | outcome [8]
active: growth inhibition [4] 87%

Clc1ncccc1-c1nc(NCCC(c2ccccc2)c2ccccc2)no1
active: growth inhibition [1] 82% | growth inhibition [4] 94%
inactive: inhibition [2] 12% | inhibition [3] 3% | outcome [5] | outcome [6] | outcome [7] | outcome [8]

OC1CCCN(Cc2ccc(-c3ccc(-c4nc5ccccc5[nH]4)cc3)cc2)C1 (stereo not given)
inactive: inhibition [2] 46% | inhibition [3] -4% | outcome [5] | outcome [6] | outcome [7] | outcome [8]
active: growth inhibition [1] 77% | growth inhibition [4] 100%

CCCNC(=O)Nc1cc2cc(-c3ccc(CN4CCCC4)cc3)ccc2n2c(C)nnc12
active: inhibition [2] 67% | growth inhibition [4] 93%
inactive: growth inhibition [1] 11% | inhibition [3] 0% | outcome [5] | outcome [6] | outcome [7] | outcome [8]

CN(Cc1ccc(C#N)cc1)C1CCN(c2cc(NC(=O)c3cccc(F)c3)ccn2)CC1
active: growth inhibition [4] 83%
inactive: growth inhibition [1] -9% | inhibition [2] 9% | inhibition [3] -2% | outcome [5] | outcome [6] | outcome [7] | outcome [8]

Cc1[nH]c(C)c(-c2ccc(OCc3cccc(C(F)(F)F)c3)nc2)c(=O)c1Br
active: growth inhibition [1] 97% | growth inhibition [4] 99%
inactive: inhibition [2] 37% | inhibition [3] -2% | outcome [5] | outcome [6] | outcome [7] | outcome [8]

COc1ccc(OCC(=O)Nc2cc(-c3nc4ccccc4[nH]3)ccc2Cl)cc1
active: growth inhibition [4] 94%
inactive: growth inhibition [1] 33% | inhibition [2] 18% | inhibition [3] -4% | outcome [5] | outcome [6] | outcome [7] | outcome [8]

COc1ccc2nccc([C@@H](O)CN3CCC(NCc4nc5ccc(F)cc5[nH]4)CC3)c2c1
inactive: growth inhibition [1] 4% | inhibition [2] 20% | inhibition [3] -2% | outcome [5] | outcome [6] | outcome [7] | outcome [8]
active: growth inhibition [4] 100%

CCOc1ccc(-c2nc(NC(=O)CS(=O)(=O)c3ccccc3)sc2C)cc1
inactive: inhibition [2] 6% | inhibition [3] 2% | outcome [5] | outcome [6] | outcome [7] | outcome [8]
active: growth inhibition [1] 59% | growth inhibition [4] 100%

CC(=O)Nc1ccc(C2NC(=O)NC(c3ccccc3)=C2c2nc3ccccc3s2)cc1 (stereo not given)
inactive: inhibition [2] -3% | inhibition [3] 3% | outcome [5] | outcome [6] | outcome [7] | outcome [8]
active: growth inhibition [1] 96% | growth inhibition [4] 93%

CN1CCN(c2ccc(Nc3ccnc4ccc(-c5ccccc5)cc34)cc2)CC1
active: growth inhibition [1] 101% | growth inhibition [4] 101%
inactive: inhibition [2] 20% | inhibition [3] -2% | outcome [5] | outcome [6] | outcome [7] | outcome [8]

COc1ccc(CNC2Cc3ccccc3C2)cc1-c1ccc(S(=O)(=O)NCCc2ccccn2)s1
active: growth inhibition [4] 92%
inactive: growth inhibition [1] 22% | inhibition [2] 11% | inhibition [3] 0% | outcome [5] | outcome [6] | outcome [7] | outcome [8]

COc1c(C2CCN(CCCCNC(=O)c3ccc(-c4ccc(C(F)(F)F)cc4)c(C(=O)OC(C)C)c3)CC2)ccc2c1CCCC2
active: growth inhibition [4] 90%
inactive: growth inhibition [1] 30% | inhibition [2] 24% | inhibition [3] 0% | outcome [5] | outcome [6] | outcome [7] | outcome [8]

NCCCNc1nc(Nc2ccc(C(F)(F)F)cc2F)c2c(=O)[nH]ccc2n1
inactive: growth inhibition [1] 15% | inhibition [2] 23% | inhibition [3] -1% | outcome [5] | outcome [6] | outcome [7] | outcome [8]
active: growth inhibition [4] 95%

O=C(/C=C/c1ccc(Cl)c(Cl)c1)NC1CCN(CCNC(=O)c2cccc(Cl)c2)CC1
active: growth inhibition [4] 103%
inactive: growth inhibition [1] 45% | inhibition [2] 22% | inhibition [3] 0% | outcome [5] | outcome [6] | outcome [7] | outcome [8]

CCCCCCNC(=O)C1Cc2c([nH]c3ccc(Br)cc23)C2(CCN(Cc3ccccc3)CC2)N1 (stereo not given)
active: growth inhibition [1] 75% | inhibition [2] 100% | growth inhibition [4] 100%
inactive: inhibition [3] 6% | outcome [5] | outcome [6] | outcome [7] | outcome [8]

Cc1csc(NC(=O)c2cn(-c3ccccc3)nc2-c2cccs2)n1
inactive: growth inhibition [1] 12% | inhibition [2] -1% | inhibition [3] 4% | outcome [5] | outcome [6] | outcome [7] | outcome [8]
active: growth inhibition [4] 95%

CC(C)(C)OC(=O)N[C@@H](Cc1ccccc1)C(=O)Nc1cccc(-c2cccc(NC(=O)[C@H](Cc3ccccc3)NC(=O)OC(C)(C)C)c2)c1
active: growth inhibition [1] 97% | growth inhibition [4] 106%
inactive: inhibition [2] 10% | inhibition [3] 6% | outcome [5] | outcome [6] | outcome [7] | outcome [8]

Cc1csc(-c2nc(NCc3cccnc3)ncc2-c2ccsc2)n1
active: growth inhibition [1] 74% | growth inhibition [4] 87%
inactive: inhibition [2] -5% | inhibition [3] -1% | outcome [5] | outcome [6] | outcome [7] | outcome [8]

Cc1ccc(NC(=O)c2ccc3ncccc3c2)cc1OC1CCN(CCC(C)C)CC1
active: growth inhibition [4] 94%
inactive: growth inhibition [1] 48% | inhibition [2] 2% | inhibition [3] -4% | outcome [5] | outcome [6] | outcome [7] | outcome [8]

O=C(Nc1ccc(Cl)cc1)c1cccc(S(=O)(=O)NC2CCN(CC3CCCCC3)CC2)c1
inactive: growth inhibition [1] 11% | inhibition [3] 0% | outcome [5] | outcome [6] | outcome [7] | outcome [8]
active: inhibition [2] 67% | growth inhibition [4] 92%

COc1cccc(-c2nn(C)c3sc(C(=O)Nc4cccnc4)cc23)c1
inactive: growth inhibition [1] 34% | inhibition [2] 1% | inhibition [3] -2% | outcome [5] | outcome [6] | outcome [7] | outcome [8]
active: growth inhibition [4] 86%

COc1ccc(CC2(c3ccc(F)cc3)N=C(N)N(CCCc3ccc4c(c3)OCO4)C2=O)cc1 (stereo not given)
inactive: inhibition [3] 3% | outcome [5] | outcome [6] | outcome [7] | outcome [8]
active: growth inhibition [1] 97% | inhibition [2] 60% | growth inhibition [4] 98%

OCCNc1nc(Nc2cccc(O)c2)nc2ccccc12
inactive: inhibition [2] 3% | inhibition [3] 3% | outcome [5] | outcome [6] | outcome [7] | outcome [8]
active: growth inhibition [1] 55% | growth inhibition [4] 96%
